Here are results for 8 molecules from PubChem BioAssay (Tox21).

Test [1] is described as follows: Nuclear factor erythroid 2-related factor 2/antioxidant responsive element (Nrf2/ARE) small molecule agonists: qHTS cell viability counter screen in human keratinocytes (AID 1919968; active = well fitted curve in the direction sought with a large enough effect in the repeat runs; an effect the other way counts as inactive or inconclusive; note: nearly all actives have a fitted effect of over 55% in size). The procedure, abridged: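 In human HaCaT keratinocytes stably expressing an ARE-driven luciferase, compound exposure lasted 23 h at 37 C under 5% CO2. Viable cells are quantified with a protease-based fluorogenic reagent (CellTiter-Fluor) read 1 h after addition.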
(Quantitative high-throughput screening tests each substance at several concentrations.)

The nature of test [2]: Nuclear factor erythroid 2-related factor 2/antioxidant responsive element (Nrf2/ARE) small molecule agonists: luciferase reporter gene qHTS assay in human keratinocytes (AID 1919969). Note: nearly all actives have a fitted effect of over 35% in size. Note: potency is the fitted concentration of half-maximal effect. In general terms: In a reporter assay the amount or activity of a reporter protein is the signal.
The target of test [3] is Gonadotropin-releasing hormone receptor (Homo sapiens) (UniProt P30968). In words: Human gonadotropin-releasing hormone receptor (GnRHR) small molecule agonists, calcium flux assay in GnRHR-HEK293 cells (AID 1920063). Note: nearly all actives have a fitted effect of over 35% in size. The essentials: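 Intracellular calcium rise is the read-out: engineered human GnRHR HEK293 cells, dye-loaded, are exposed to DMSO-dissolved compounds and fluorescence at Ex/Em 480/540 is tracked for 3 min.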
Gonadotropin-releasing hormone receptor (Homo sapiens), sequence (P30968 whole entry, looked up): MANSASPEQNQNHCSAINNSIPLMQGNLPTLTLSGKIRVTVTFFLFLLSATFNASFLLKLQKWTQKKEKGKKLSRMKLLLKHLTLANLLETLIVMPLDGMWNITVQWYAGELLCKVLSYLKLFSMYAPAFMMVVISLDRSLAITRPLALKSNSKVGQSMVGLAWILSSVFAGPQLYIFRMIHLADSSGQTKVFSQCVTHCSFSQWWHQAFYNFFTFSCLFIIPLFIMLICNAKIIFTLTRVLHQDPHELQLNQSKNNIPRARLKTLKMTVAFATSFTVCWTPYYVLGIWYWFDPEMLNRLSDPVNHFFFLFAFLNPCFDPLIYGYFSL

For test [4], the target named is KiSS-1 receptor (Homo sapiens) (UniProt Q969F8). The test is described as follows: Human kisspeptin (KISS1R) small molecule agonists, calcium flux assay in KISS1R-HEK293 cells (AID 1920064; active = well fitted curve in the direction sought with a large enough effect in the repeat runs; an effect the other way counts as inactive or inconclusive). The procedure, abridged: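 Concentration-response testing used 15 concentrations in triplicate on human KISS1R-expressing HEK293 cells. Calcium-dependent fluorescence (Ex/Em 480/540) was followed kinetically for 3 min after compound transfer.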
KiSS-1 receptor (Homo sapiens), sequence (Q969F8 whole entry, looked up): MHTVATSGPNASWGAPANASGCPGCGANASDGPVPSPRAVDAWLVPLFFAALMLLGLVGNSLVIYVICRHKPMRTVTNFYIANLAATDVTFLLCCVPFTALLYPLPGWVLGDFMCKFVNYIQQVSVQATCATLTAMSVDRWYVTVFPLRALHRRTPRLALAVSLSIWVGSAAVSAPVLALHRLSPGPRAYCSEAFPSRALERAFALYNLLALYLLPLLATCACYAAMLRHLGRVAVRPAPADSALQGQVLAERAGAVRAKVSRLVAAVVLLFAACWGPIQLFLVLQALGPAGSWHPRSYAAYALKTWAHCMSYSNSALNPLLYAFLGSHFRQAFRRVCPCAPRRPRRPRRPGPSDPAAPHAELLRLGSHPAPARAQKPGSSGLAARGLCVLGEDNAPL

Test [5] is described as follows: G protein-coupled receptor (GPCR) small molecule agonists, calcium flux assay: HEK293 wild type cell line counter screen (AID 1920065). The procedure, abridged:
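Fluorescence intensity signals activation. After overnight (18 h) culture and a 1 h calcium dye load at 37 C, compounds are added by pin tool and the plate read at 480/540 nm for 3 min in 1 s steps.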
(Calcium assays in cells follow changes in intracellular calcium, usually with a dye or a luminescent sensor.)

The nature of test [6]: p53 small molecule agonists, cell-based qHTS assay with human liver microsomes: qHTS cell viability counter screen (AID 1963579). Note: nearly all actives have a fitted effect of over 45% in size. Note: potency is the fitted concentration of half-maximal effect. The essentials: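 Metabolic activation used human liver microsomes and NADPH, both 0.5 mg/mL final, over 16 hours at 37 C on p53RE-bla cells (4,000/well). Cytotoxicity measured by CellTiter-Glo luminescence, 30 min at room temperature.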
Test [7] can be described thus: p53 small molecule agonists, cell-based qHTS assay with rat liver microsomes: qHTS cell viability counter screen (AID 1963580). Note: nearly all actives have a fitted effect of over 45% in size. The procedure, abridged:
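After the beta-lactamase ratio was read, CellTiter-Glo was added to the same wells and luminescence measured at 30 min; cells had been treated 16 h at 37 C with compounds, rat liver microsomes and NADPH (0.5 mg/mL final each).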

A short description of test [8]: p53 small molecule agonists, cell-based qHTS assay: qHTS cell viability counter screen (AID 1963581). Note: nearly all actives have a fitted effect of over 45% in size. The essentials:
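Luminescence from CellTiter-Glo, reflecting ATP content, serves as the cytotoxicity measure; it is taken after the 2 h reporter substrate step in HCT-116 p53RE-bla cells dosed for 16 h at 37 C.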

For test [9], the target named is 5-hydroxytryptamine receptor 2A (Homo sapiens) (UniProt P28223). The test is described as follows: 5-hydroxytryptamine receptor 2A (HTR2A) small molecule antagonists, cell-based qHTS assay (AID 1963586). Note: nearly all actives have a fitted effect of over 45% in size. The procedure, abridged:
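CHO cells stably expressing human HTR2A were plated for 18 h at 37 C, then loaded with calcium dye for 1 h. Compounds were preincubated 5 min at room temperature before DOI (4 nM solution) was added. Kinetic fluorescence was read for 3 min.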

Test [10] has the same target. In words: 5-hydroxytryptamine receptor 2A (HTR2A) small molecule agonists, cell-based qHTS assay (AID 1963587). Note: nearly all actives have a fitted effect of over 30% in size. The procedure, abridged: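 CHO cells stably expressing human HTR2A, plated 18 h, loaded with calcium dye 1 h at 37 C. Agonist mode: compounds added and intracellular calcium fluorescence recorded kinetically for 2 min at 1 sec intervals.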
Test [11] has as its target Muscarinic acetylcholine receptor M1 (Homo sapiens) (UniProt P11229). The test is described as follows: Cholinergic receptor muscarinic 1 (CHRM1) small molecule antagonists, cell-based qHTS assay (AID 1963588). Note: nearly all actives have a fitted effect of over 40% in size. The essentials: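 Compounds were tested at 15 concentrations in three independent runs. Dye-loaded CHRM1-CHO cells were exposed 5 min at room temperature before stimulation by acetylcholine added at 50nM. Intracellular calcium was read kinetically on FDSS for 3 min.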

Test [12] has the same target. In words: Cholinergic receptor muscarinic 1 (CHRM1) small molecule agonists, cell-based qHTS assay (AID 1963589). Note: nearly all actives have a fitted effect of over 35% in size. The procedure, abridged:
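Fluorescent calcium dye reports M1 activation in stably transfected CHO cells. Compounds, 15 concentrations, added after 1 h dye loading at 37 C; kinetic reading at 1 sec intervals.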

Test [13] is described as follows: cAMP Responsive Elements (CRE) small molecule agonists, cell-based qHTS assay (AID 1963590). The essentials: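 Compound exposure lasted 3 h at 37 C/5% CO2 in CRE-bla HEK 293T cells grown in assay medium with 10% dialyzed FBS and 25 mM HEPES. Reporter signal came from LiveBLAzer B/G FRET substrate, 2 h, room temperature.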
The nature of test [14]: cAMP Responsive Elements (CRE) small molecule antagonists, cell-based qHTS assay (AID 1963591; active = well fitted inhibition curve with a large enough effect in the signal ratio in the repeat runs, not every such curve was filed as active; the % refers to the signal ratio). The procedure, abridged:
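Stimulation used NKH477 at a final 0.25 uM for 3 h in compound-treated CRE-bla HEK293T cells, seeded 18 h beforehand. Reporter activity was measured with LiveBLAzer B/G FRET substrate after 2 h at room temperature.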

Test [15] concerns the target Beta-2 adrenergic receptor (Homo sapiens) (UniProt P07550). In words: Adrenergic beta2 receptor (ADRB2) small molecule antagonists, cell-based qHTS assay (AID 1963592). Note: series mostly up to about 92 µM; nearly all actives have a fitted effect of over 50% in size. The essentials:
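Assay format: CHO-ADRB2 cells, 18-20hr seeding at 37C/5% CO2, then compound plus 1nM isoproterenol agonist mix for 0.5hr RT. Homogeneous time-resolved fluorescence cAMP detection after 1hr, expressed as 665/615 nm ratio.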

The target is the same in test [16]. In words: Adrenergic beta2 receptor (ADRB2) small molecule agonists, cell-based qHTS assay (AID 1963593).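 Note: CHO cells stably overexpressing human ADRB2.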 The essentials: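 CHO cells stably over-expressing ADRB2 were plated overnight at 37C, then dosed with compounds plus a stimulation mix containing 100uM IBMX and 25uM Ro-20-1724 for 0.5hr at room temperature. cAMP was measured by HTRF competition, 1hr.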

Test [17] concerns the target D(2) dopamine receptor (Homo sapiens) (UniProt P14416). The test is described as follows: Dopamine D2 receptor (DRD2) small molecule agonists, cell-based qHTS assay (AID 1963594). Note: nearly all actives have a fitted effect of over 35% in size. The procedure, abridged:
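HEK293 cells stably expressing human DRD2, pre-treated with PDE inhibitor Ro20-1724 (0.1 mM final) and compound 10 min at room temperature, then stimulated with NKH477 (200nM […]) for 30 min. cAMP read by HTRF (665/620 nm).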

Test [18] shares this target. In words: Dopamine D2 receptor (DRD2) small molecule antagonists, cell-based qHTS assay (AID 1963595; active = well fitted inhibition curve with a large enough effect in the signal ratio in the repeat runs, with a control signal flat; the % refers to the signal ratio). The procedure, abridged: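 Antagonist mode in DRD2-HEK293 cells: after compound addition with 0.1 mM Ro20-1724, cells received quinpirole (12 nM) and NKH477 (200 nM) for 30 min at room temperature; HTRF cAMP read after 1 h detection.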

“And” between values parts separate entries of the source, which are not always exact repeats. Equal entries are not always repeated. Results filed as inconclusive are left out. Some structures have more than one record in an assay (separate samples or runs), and their calls can disagree. The source made the active and inactive calls. Unless noted, calls come from the whole dose curve.

D(2) dopamine receptor (Homo sapiens), sequence (P14416 whole entry, looked up): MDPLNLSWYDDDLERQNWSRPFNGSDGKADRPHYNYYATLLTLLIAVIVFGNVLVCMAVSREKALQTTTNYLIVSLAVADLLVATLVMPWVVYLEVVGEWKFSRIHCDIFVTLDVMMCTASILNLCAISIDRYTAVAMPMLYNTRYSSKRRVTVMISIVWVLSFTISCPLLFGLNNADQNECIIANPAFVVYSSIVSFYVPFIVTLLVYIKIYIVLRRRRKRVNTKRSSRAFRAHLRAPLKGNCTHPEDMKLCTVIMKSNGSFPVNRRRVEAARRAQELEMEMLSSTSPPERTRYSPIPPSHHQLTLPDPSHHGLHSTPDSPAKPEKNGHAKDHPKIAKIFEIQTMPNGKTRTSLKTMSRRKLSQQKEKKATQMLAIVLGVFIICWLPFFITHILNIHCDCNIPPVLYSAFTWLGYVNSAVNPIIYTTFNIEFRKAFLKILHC
Muscarinic acetylcholine receptor M1 (Homo sapiens), sequence (P11229 whole entry, looked up): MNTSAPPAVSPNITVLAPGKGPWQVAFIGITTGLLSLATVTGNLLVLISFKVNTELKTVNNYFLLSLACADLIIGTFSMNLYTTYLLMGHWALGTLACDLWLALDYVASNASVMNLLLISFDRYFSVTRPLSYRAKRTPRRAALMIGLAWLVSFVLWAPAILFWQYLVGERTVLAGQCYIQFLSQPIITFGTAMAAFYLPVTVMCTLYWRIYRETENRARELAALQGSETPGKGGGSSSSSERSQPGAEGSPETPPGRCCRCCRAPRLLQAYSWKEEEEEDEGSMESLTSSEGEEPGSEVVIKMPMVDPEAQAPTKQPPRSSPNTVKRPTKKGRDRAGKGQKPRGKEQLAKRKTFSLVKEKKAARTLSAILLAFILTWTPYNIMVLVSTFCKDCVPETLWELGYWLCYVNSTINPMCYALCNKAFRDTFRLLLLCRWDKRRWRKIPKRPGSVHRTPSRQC
Beta-2 adrenergic receptor (Homo sapiens), sequence (P07550 whole entry, looked up): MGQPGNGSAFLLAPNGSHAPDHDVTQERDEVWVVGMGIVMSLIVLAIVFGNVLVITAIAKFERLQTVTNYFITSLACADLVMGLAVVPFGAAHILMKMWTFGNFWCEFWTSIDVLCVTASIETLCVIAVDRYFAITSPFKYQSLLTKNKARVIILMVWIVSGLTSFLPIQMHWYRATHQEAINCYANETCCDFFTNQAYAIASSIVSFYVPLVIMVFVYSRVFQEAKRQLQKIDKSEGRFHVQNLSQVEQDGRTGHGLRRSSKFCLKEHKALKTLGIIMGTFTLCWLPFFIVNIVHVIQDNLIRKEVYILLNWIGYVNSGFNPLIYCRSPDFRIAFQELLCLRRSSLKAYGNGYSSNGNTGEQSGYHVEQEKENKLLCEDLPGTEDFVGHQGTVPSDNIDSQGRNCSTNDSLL
5-hydroxytryptamine receptor 2A (Homo sapiens), sequence (P28223 whole entry, looked up): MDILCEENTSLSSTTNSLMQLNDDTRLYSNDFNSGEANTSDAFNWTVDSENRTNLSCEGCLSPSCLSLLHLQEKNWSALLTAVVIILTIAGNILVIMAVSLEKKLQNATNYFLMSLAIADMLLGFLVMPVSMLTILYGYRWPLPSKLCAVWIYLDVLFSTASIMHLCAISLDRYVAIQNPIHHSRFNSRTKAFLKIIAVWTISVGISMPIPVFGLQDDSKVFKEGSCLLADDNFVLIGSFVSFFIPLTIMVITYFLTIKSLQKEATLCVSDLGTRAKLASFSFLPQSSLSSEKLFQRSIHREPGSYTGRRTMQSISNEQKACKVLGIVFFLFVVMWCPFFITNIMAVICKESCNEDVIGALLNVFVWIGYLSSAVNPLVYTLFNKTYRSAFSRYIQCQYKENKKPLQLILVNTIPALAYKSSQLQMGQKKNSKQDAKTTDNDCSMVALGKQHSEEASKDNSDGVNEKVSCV

As for `COc1c(Cl)ccc(Cl)c1C(=O)O`, the Potency entry in test [1], in test [2], in [3], in test [4], in test [5] and in test [6] was “inactive” each time. Besides, the Potency entry in test [7], in test [8], in [9], in [10], in test [11] and in [12] was “inactive” in each case. The Potency entry in test [13], in test [14], in test [15], in test [16], in test [17] and in [18] was “inactive” each time.
`CCCCCCCO`: the Potency result in [1], in [3], in test [4], in test [5], in test [6] and in test [7] was “inactive” in each case. For the same molecule, the Potency entry in [8], in test [9], in test [10], in test [11], in [13] and in test [14] was “inactive” throughout. Besides, the Potency entry in test [15], in test [16], in test [17] and in test [18] was “inactive” throughout. Besides, the Potency result in [2] is “inactive and 61.1 µM (active)”.
`CCN(CC)c1ccc(C(=O)c2ccccc2C(=O)O)c(O)c1`: the Potency result in [1], in test [2], in [3], in [4], in test [5] and in test [6] was “inactive” in each case. The Potency result in test [7], in test [8], in [9], in test [10], in test [12] and in test [15] was “inactive” each time. Also, the Potency result in test [17] and in test [18] was “inactive” each time.
Consider `C=C(C)[C@H]1CC=C(C)C(=O)C1`, for which the Potency result in [1], in [2], in [3], in test [4], in test [5] and in [6] was “inactive” each time. For the same molecule, the Potency entry in [7], in test [8], in test [9], in [10], in test [11] and in test [12] was “inactive” throughout. Further, the Potency entry in test [13], in [14], in test [15], in test [17] and in test [18] was “inactive” throughout.
Take `O=C(O)CCCCCCCCCCC(=O)O`: the Potency entry in test [1], in test [2], in test [3], in test [4], in test [5] and in test [6] was “inactive” throughout. In addition, the Potency result in test [7], in test [8], in test [9], in test [10], in test [11] and in test [12] was “inactive” throughout. The Potency result in test [15], in test [16], in test [17] and in test [18] was “inactive” throughout.
As to `CC(C)c1ccc(S(=O)(=O)O)cc1`, the Potency result in test [1], in test [2], in test [3], in [4], in [5] and in [6] was “inactive” in each case. Also, the Potency result in [7], in [8], in [9], in test [10], in test [12] and in test [13] was “inactive” in each case. In addition, the Potency entry in [14], in test [15], in test [16], in test [17] and in [18] was “inactive” throughout.
Consider `CCCCCCCCCCCCOCCO`, for which the Potency entry in test [1], in test [3], in test [4], in test [5], in test [7] and in test [8] was “inactive” in each case. Besides, the Potency entry in test [9], in [10], in [11], in test [12], in test [13] and in test [14] was “inactive” each time. In addition, the Potency entry in test [15], in test [16], in test [17] and in [18] was “inactive” each time. The Potency in test [2] is 27.3 µM (active); in test [6], 20.4 µM (active) and inactive.
Take `O=C(O)c1ccc(C(=O)O)c(C(=O)O)c1`: the Potency result in test [1], in test [2], in test [3], in test [4], in test [5] and in [6] was “inactive” each time. The Potency result in test [7], in test [8], in test [9], in test [10], in test [11] and in test [12] was “inactive” in each case. Besides, the Potency result in test [13], in [14], in test [15], in test [17] and in [18] was “inactive” in each case.
